# From PubChem BioAssay (NCATS)
# Values joined by “and” are separate entries in the source; they are usually repeats but may differ in a detail not shown here. Equal entries are not always repeated. Inconclusive results are not listed. Entries that show only a call come without a potency. The source holds several records for some structures; these can differ, active in one and inactive in another. Active and inactive are the calls of the source. Unless noted, the call rests on the fitted dose curve.
# Experiments:
# [1] = qHTS assay for small molecule antagonists of peroxisome proliferator-activated receptor delta signaling (AID 588535; active means well fitted inhibition curve with a large enough effect in the signal ratio, with a control signal flat, not every such curve was filed as active; the % refers to the signal ratio;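 on max response: cells co-treated with a PPAR-delta agonist as stimulator during compound exposure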); details: HEK293T PPARd-UAS-bla, beta-lactamase FRET ratio, 18 h; 460 nm channel
# Summary of the method: (§1)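 Antagonist-mode beta-lactamase reporter (GeneBLAzer PPAR-delta-UAS-bla) in HEK293T cells, 2% charcoal/dextran FBS, 4000 cells/well. Compound titrations, 18 h at 37 C; CCF4 ratio read, IC50 and efficacy from Hill fits.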
# [2] = target: Peroxisome proliferator-activated receptor delta (Homo sapiens) (UniProt Q03181); experiment: as above; details: HEK293T PPARd-UAS-bla, beta-lactamase FRET ratio, 18 h; series mostly up to 76.7 µM
# Chain of Peroxisome proliferator-activated receptor delta (Homo sapiens) (Q03181 whole entry, looked up): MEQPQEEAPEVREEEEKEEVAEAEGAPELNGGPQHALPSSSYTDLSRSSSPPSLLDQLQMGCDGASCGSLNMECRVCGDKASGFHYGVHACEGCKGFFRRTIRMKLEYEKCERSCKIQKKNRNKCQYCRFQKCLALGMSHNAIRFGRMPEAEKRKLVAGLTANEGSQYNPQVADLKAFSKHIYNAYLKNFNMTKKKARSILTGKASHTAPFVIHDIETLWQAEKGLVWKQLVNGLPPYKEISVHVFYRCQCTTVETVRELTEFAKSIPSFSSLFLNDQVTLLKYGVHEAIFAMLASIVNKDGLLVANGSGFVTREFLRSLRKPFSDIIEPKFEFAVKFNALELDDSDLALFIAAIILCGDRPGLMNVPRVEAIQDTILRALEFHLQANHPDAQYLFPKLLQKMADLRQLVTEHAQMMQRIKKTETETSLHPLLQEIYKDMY
# Summary of the method: as §1
# [3] = target: Vitamin D3 receptor (Homo sapiens) (UniProt P11473); experiment: qHTS assay for small molecule antagonists of vitamin D receptor signaling (AID 588541); details: HEK293T VDR-UAS-bla, beta-lactamase ratio, antagonist mode; series mostly up to 76.7 µM;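 further: receptor activated by calcitriol during compound treatment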
# Chain of Vitamin D3 receptor (Homo sapiens) (P11473 whole entry, looked up): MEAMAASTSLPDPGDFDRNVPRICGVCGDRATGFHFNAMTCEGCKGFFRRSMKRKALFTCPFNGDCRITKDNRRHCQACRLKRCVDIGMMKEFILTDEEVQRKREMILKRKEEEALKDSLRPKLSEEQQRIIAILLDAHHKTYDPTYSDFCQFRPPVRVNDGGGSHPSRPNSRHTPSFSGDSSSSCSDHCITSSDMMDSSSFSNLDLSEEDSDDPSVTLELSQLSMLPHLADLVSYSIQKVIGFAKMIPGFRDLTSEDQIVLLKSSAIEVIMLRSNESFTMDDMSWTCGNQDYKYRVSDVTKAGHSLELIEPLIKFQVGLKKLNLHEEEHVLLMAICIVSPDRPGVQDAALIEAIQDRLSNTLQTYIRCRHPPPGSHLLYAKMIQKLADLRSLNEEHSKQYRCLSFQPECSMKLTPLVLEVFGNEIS
# Summary of the method: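 VDR-UAS-bla HEK293T cells in 2% charcoal-stripped FBS were stimulated with 1-alpha,25-dihydroxyvitamin D3 (3 nM final) plus compound for 16 h at 37 C. The beta-lactamase CCF4 readout was normalized to 50 nM agonist and DMSO, and Hill fits gave IC50.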
# [4] = target: Vitamin D3 receptor (Homo sapiens) (UniProt P11473); experiment: qHTS assay for small molecule agonists of vitamin D receptor signaling (AID 588543); details: HEK293T VDR-UAS-bla, beta-lactamase ratio, 16 h; series mostly up to 76.8 µM
# Summary of the method: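 VDR-UAS-bla HEK293T cells, 2000/well, 2% charcoal-stripped FBS; compound titration 16 h at 37 C; CCF4 beta-lactamase ratio read. Normalized to 50 nM 1-alpha,25-dihydroxyvitamin D3 (100%) and DMSO; Hill fit gives EC50, efficacy.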
# [5] = qHTS assay for small molecule agonists of retinoid X receptor alpha signaling (AID 588544); details: HEK293T RXRa-UAS-bla, beta-lactamase reporter, 18 h; 530 nm emission; further: potency means the concentration at half of the fitted maximal effect
# [6] = target: Retinoic acid receptor RXR-alpha (Homo sapiens) (UniProt P19793); experiment: as above; details: HEK293T RXRa-UAS-bla, beta-lactamase reporter, 18 h; series mostly up to 76.7 µM
# Chain of Retinoic acid receptor RXR-alpha (Homo sapiens) (P19793 whole entry, looked up): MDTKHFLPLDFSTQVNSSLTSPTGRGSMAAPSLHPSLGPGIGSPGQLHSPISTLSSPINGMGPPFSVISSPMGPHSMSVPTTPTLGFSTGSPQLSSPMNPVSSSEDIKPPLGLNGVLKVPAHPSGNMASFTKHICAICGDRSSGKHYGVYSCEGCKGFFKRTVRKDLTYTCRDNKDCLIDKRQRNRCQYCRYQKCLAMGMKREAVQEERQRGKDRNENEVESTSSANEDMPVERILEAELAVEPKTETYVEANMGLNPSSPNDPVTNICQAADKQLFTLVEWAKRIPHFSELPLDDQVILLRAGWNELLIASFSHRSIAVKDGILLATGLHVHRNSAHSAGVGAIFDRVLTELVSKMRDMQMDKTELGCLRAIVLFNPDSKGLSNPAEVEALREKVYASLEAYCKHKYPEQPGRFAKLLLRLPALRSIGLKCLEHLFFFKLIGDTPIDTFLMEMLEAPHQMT
# [7] = target: Thyroid hormone receptor beta (Homo sapiens) (UniProt P10828); experiment: qHTS assay for small molecule agonists of thyroid hormone receptor beta signaling (AID 588545); details: TR-UAS-bla GripTite HEK 293, beta-lactamase ratio, agonist mode, 18 h, percent of T3 response, DMSO as zero; series mostly up to 76.7 µM
# Chain of Thyroid hormone receptor beta (Homo sapiens) (P10828 whole entry, looked up): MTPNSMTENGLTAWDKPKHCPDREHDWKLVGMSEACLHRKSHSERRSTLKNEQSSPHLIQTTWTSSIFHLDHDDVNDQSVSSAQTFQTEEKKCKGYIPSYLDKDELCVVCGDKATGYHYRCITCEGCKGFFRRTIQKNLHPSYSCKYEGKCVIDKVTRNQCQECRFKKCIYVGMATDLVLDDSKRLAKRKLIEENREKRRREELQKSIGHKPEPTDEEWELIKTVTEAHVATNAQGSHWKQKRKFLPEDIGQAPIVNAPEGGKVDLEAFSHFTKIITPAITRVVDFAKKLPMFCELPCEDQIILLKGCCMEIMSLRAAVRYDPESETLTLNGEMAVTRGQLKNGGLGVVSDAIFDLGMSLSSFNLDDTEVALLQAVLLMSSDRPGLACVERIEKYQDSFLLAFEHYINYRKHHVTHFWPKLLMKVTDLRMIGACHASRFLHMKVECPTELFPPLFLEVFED
# Summary of the method: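 HEK 293 TR-UAS-bla; agonist mode; 18 hrs, 37 C; CCF4, ex 405/em 460 and 530 nm; norm. T3 10 nM = 100%, DMSO = 0%; Hill fit → EC50, efficacy.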
# [8] = qHTS assay for small molecule antagonists of retinoid X receptor alpha signaling (AID 588546; active means well fitted inhibition curve with a large enough effect in the signal ratio, with a control signal flat, not every such curve was filed as active; the % refers to the signal ratio; further: potency means the concentration at half of the fitted maximal effect;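 on max response: cells stimulated with 9-cis-retinoic acid as agonist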); details: HEK293T RXRa-UAS-bla, beta-lactamase ratio, antagonist mode; measured here: W530 green channel, cytotoxicity proxy
# Summary of the method: (§2)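 Beta-lactamase reporter inhibition, read as CCF4 fluorescence ratio (ex 405, em 460/530 nm) after 2 h at RT. HEK293T UAS-bla cells, 2500/well, were stimulated with 9-cis-RA at 500 or 100 nM final alongside test compound for 18 h at 37 C.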
# [9] = target: Retinoic acid receptor RXR-alpha (Homo sapiens) (UniProt P19793); experiment: as above; details: HEK293T RXRa-UAS-bla, beta-lactamase ratio, antagonist mode
# Summary of the method: as §2
# [10] = target: Voltage-gated inwardly rectifying potassium channel KCNH2 (Homo sapiens) (UniProt Q12809); experiment: qHTS Assay for Small Molecule Inhibitors of the Human hERG Channel Activity (AID 588834; active means well fitted curve in the direction sought with a large enough effect; an effect the other way counts as inactive or inconclusive;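 further: lower thallium flux fluorescence means stronger hERG block; nearly all actives have a fitted effect of over 50% in size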; further: potency means the concentration at half of the fitted maximal effect); details: U2OS BacMam hERG, FluxOR thallium flux fluorescence; series mostly up to 46.1 µM
# Chain of Voltage-gated inwardly rectifying potassium channel KCNH2 (Homo sapiens) (Q12809 whole entry, looked up): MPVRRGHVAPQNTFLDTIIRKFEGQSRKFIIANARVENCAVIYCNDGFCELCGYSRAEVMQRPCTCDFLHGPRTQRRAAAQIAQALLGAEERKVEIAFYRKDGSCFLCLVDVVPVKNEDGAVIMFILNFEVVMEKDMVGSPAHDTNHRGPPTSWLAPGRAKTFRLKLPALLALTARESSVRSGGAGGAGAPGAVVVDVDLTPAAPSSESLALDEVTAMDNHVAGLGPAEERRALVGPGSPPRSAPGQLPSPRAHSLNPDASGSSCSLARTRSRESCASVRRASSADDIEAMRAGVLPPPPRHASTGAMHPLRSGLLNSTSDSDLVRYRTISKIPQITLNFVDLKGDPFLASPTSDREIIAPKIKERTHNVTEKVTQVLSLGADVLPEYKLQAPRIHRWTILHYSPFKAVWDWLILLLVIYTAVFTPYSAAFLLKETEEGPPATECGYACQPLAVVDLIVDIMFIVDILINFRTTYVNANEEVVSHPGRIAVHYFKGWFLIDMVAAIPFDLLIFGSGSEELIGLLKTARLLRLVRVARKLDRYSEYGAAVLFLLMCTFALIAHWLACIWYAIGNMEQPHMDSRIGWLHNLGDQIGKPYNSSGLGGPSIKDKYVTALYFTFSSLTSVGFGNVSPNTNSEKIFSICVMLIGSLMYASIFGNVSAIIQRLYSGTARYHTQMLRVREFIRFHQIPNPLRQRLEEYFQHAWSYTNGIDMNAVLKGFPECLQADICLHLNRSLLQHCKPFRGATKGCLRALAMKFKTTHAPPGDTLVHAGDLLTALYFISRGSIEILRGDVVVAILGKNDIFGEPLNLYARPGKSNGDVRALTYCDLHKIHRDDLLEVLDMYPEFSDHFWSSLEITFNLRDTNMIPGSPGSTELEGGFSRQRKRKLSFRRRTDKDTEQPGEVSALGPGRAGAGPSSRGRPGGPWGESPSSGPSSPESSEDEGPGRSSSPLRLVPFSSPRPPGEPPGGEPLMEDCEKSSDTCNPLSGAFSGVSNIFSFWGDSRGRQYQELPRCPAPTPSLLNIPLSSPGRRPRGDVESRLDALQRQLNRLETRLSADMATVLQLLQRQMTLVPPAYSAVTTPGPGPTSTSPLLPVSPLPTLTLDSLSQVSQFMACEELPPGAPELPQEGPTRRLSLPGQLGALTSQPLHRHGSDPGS
# Summary of the method: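 U2OS cells BacMam-transduced with hERG, 2000 cells/well, compound ~10 min at 37 °C before stimulation buffer. FluxOR thallium flux fluorescence read kinetically on FDSS; decrease indicates block; AC50 from Hill fits.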
# [11] = target: Luciferin 4-monooxygenase (Photinus pyralis) (UniProt P08659); experiment: Biochemical firefly luciferase enzyme assay for NPC (AID 624030; active means well fitted curve in the direction sought with a large enough effect; an effect the other way counts as inactive or inconclusive;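 further: purified P. pyralis luciferase at 10 nM with luciferin and ATP substrate; nearly all actives have a fitted effect of over 70% in size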); details: purified P. pyralis luciferase, luminescence, 5 min; series mostly up to 58.6 µM
# Chain of Luciferin 4-monooxygenase (Photinus pyralis) (P08659 whole entry, looked up): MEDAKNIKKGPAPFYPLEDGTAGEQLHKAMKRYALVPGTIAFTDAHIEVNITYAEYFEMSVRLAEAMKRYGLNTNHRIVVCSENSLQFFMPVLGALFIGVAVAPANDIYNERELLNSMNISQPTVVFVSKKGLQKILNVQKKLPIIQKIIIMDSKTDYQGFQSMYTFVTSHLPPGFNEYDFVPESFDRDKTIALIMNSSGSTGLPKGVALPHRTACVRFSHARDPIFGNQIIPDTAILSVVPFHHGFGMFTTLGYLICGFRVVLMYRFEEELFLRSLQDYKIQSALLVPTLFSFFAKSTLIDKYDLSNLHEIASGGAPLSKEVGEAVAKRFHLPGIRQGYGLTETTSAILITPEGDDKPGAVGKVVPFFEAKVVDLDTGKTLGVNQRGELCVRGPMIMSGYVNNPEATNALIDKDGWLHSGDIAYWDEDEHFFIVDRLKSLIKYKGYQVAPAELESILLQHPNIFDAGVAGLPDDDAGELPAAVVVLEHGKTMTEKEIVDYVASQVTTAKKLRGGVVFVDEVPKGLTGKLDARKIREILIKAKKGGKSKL
# Summary of the method: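 Purified P. pyralis luciferase at 10 nM in 50 mM Tris Acetate (final), luminescence read within 5 minutes of enzyme addition to compounds. Activity normalised to PTC124 versus DMSO; concentration-response curves classed by r2, magnitude and activity.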
# [12] = S16 Schwann cell viability assay (CellTiter-Glo assay) (AID 624031; active means well fitted curve in the direction sought with a large enough effect; an effect the other way counts as inactive or inconclusive;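 further: cellular ATP luminescence as a viability measure; nearly all actives have a fitted effect of over 70% in size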); details: S16 rat Schwann cells viability, 24 h; series mostly up to 57.5 µM
# Summary of the method: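 Luminescent ATP read-out (CellTiter-Glo) after 24 h compound exposure of native S16 rat Schwann cells at 37 °C. Signals were normalized between cell-free wells and DMSO-treated cells, set as 0% activity.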
# [13] = S16 Schwann cell PMP22 intronic element firefly luciferase assay (AID 624032; active means well fitted curve in the direction sought with a large enough effect; an effect the other way counts as inactive or inconclusive; further: nearly all actives have a fitted effect of over 30% in size); details: S16 rat Schwann cells, PMP22 element FLuc, 24 h; series mostly up to 57.5 µM
# Summary of the method: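 Rat S16 Schwann cells stably carrying firefly luciferase driven by a PMP22 intronic element, in 10% FBS, treated 24 h at 37 C. ONE-Glo luminescence normalized to PTC124 control and DMSO (0%); curves classed by r2, magnitude and activity.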
# [14] = qHTS of Trypanosoma Brucei Inhibitors: LOPAC Validation (AID 624147; active means well fitted curve in the direction sought with a large enough effect; an effect the other way counts as inactive or inconclusive); details: purified enzyme assay, luminescence, 45 min; series mostly up to 57.5 µM
# Summary of the method: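 Enzyme and substrate buffer are dispensed first and compound is pin-transferred. ADP at 130 uM final then starts the reaction, which runs 45 min at room temperature. Detection reagent is added for 10 min before luminescence is imaged.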
# [15] = target: Peroxisome proliferator-activated receptor delta (Homo sapiens) (UniProt Q03181); experiment: qHTS assay for small molecule agonists of peroxisome proliferator-activated receptor delta signaling (AID 588534); details: HEK293T PPARdelta-UAS-bla, beta-lactamase ratio, 18 h; series mostly up to 76.7 µM
# Summary of the method: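 Cells carrying a PPAR-delta beta-lactamase reporter were treated with compounds for 18 h at 37 °C in agonist mode. CCF4 fluorescence was read after 2 h; EC50 and efficacy from Hill fits.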
# [16] = target: Peroxisome proliferator-activated receptor gamma (Homo sapiens) (UniProt P37231); experiment: qHTS assay for small molecule agonists of peroxisome proliferator-activated receptor gamma signaling (AID 588536; active means well fitted curve in the direction sought with a large enough effect in the signal ratio, with a control signal flat, not every such curve was filed as active; the % refers to the signal ratio); details: HEK293 PPARg-UAS-bla, beta-lactamase ratio, 16 h, percent of rosiglitazone response, DMSO as zero; series mostly up to 76.7 µM
# Chain of Peroxisome proliferator-activated receptor gamma (Homo sapiens) (P37231 whole entry, looked up): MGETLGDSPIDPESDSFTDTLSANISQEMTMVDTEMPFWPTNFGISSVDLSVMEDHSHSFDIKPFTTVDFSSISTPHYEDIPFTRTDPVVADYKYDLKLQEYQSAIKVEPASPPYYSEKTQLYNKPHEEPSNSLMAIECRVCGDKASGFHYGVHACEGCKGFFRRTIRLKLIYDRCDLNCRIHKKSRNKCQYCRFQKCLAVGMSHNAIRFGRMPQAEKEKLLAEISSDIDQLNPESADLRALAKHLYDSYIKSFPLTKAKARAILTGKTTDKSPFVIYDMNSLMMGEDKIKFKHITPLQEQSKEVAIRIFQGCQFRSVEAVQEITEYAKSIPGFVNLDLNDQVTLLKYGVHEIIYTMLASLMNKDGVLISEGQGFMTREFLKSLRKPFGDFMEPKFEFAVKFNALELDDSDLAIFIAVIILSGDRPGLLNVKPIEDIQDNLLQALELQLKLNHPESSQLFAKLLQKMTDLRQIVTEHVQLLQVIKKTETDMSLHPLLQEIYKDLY
# Summary of the method: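 GeneBLAzer PPAR-gamma-UAS-bla HEK293 cells in 1% charcoal/dextran-treated FBS medium were treated 16 h at 37 C with compounds. Beta-lactamase activity was read by CCF4 ratio (460/530 nm). Response was normalized to 2 uM rosiglitazone (100%) and DMSO, then Hill-fitted for EC50 and efficacy.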
# [17] = target: Peroxisome proliferator-activated receptor gamma (Homo sapiens) (UniProt P37231); experiment: qHTS assay for small molecule antagonists of peroxisome proliferator-activated receptor gamma signaling (AID 588537; active means well fitted inhibition curve with a large enough effect in the signal ratio, with a control signal flat, not every such curve was filed as active; the % refers to the signal ratio; further: potency means the concentration at half of the fitted maximal effect); details: HEK293 PPARg-UAS-bla, beta-lactamase ratio, antagonist mode; series mostly up to 76.8 µM
# Summary of the method: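 PPARγ-UAS-bla HEK293 cells (3000/well) in 1% charcoal/dextran-stripped FBS are treated with compound, then stimulated with 50 nM rosiglitazone for 16 h at 37 °C. Read-out is CCF4 β-lactamase fluorescence after 2 h at RT. IC50 comes from Hill fits normalised to rosiglitazone and DMSO.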
# [18] = target: Thyroid hormone receptor beta (Homo sapiens) (UniProt P10828); experiment: qHTS assay for small molecule antagonists of thyroid hormone receptor beta signaling (AID 588547; active means well fitted inhibition curve with a large enough effect in the signal ratio, with a control signal flat, not every such curve was filed as active; the % refers to the signal ratio;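 further: cells stimulated with 0.4 nM T3 agonist during compound exposure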); details: TR-UAS-bla HEK293, beta-lactamase ratio, antagonist mode, 18 h
# Summary of the method: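 TR-UAS-bla GripTite HEK293 cells in 2% charcoal/dextran FBS medium; compounds 0.59 nM to 92 uM with T3 at 0.4nM final, 18 h at 37 C. Beta-lactamase read by CCF4 fluorescence (460/530 nm); Hill fits gave IC50 and efficacy.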
# [19] = S16 Schwann cell PMP22 intronic element beta-lactamase assay (AID 624044); details: S16 rat Schwann cells, PMP22 element beta-lactamase FRET, 24 h; series mostly up to 38.3 µM; further: nearly all actives have a fitted effect of over 15% in size
# Summary of the method: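 Rat S16 Schwann cells with beta-Lac driven by a PMP22 intronic element, compound-treated 24 h at 37 °C. LiveBLAzer FRET B/G read: 460 nm normalized to potassium clavulanate vs DMSO; 535 nm FRET as viability; concentration-effect curves classified.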
structure (smiles),measurement,setting,value
Nc1ccncc1,max response,[1],-23%
same,outcome,[2],inactive
same,outcome,[3],inactive
same,outcome,[4],inactive
same,max response,[5],-10.7%
same,Potency,[6],inactive
same,outcome,[7],inactive
same,max response,[8],-5.09%
same,max response,[9],-7.1% (inactive)
same,Potency,[10],inactive
same,Potency,[11],inactive
same,Potency,[12],inactive
same,Potency,[13],inactive
same,outcome,[14],inactive
CS(=O)(=O)OCCCCOS(C)(=O)=O,outcome,[15],inactive
O=c1[nH]cnc2c1ncn2[C@H]1CC[C@@H](CO)O1,outcome,[15],inactive
C[C@]12CCC(=O)C(O)=C1CC[C@@H]1[C@@H]2CC[C@]2(C)C(=O)CC[C@@H]12,outcome,[16],inactive
same,Potency,[17],inactive
same,outcome,[3],inactive
same,outcome,[4],inactive
same,max response,[5],21.6%
same,Potency,[6],inactive
same,max response,[8],17.4%
same,max response,[9],13.8% (inactive)
same,activity change % (negative = inhibition),[18],9.32% (inactive)
same,outcome,[14],inactive
Clc1ccc(C(c2ccccc2Cl)C(Cl)Cl)cc1 (stereo not given),outcome,[15],inactive
Oc1ccccc1-c1ccccc1,max response,[1],-47.4% and 9.69% and -13.4%
same,outcome,[2],inactive
same,outcome,[16],inactive
same,Potency,[17],39.8 µM (active) and inactive
same,outcome,[3],inactive
same,outcome,[4],inactive
same,max response,[5],9.97% and -12.1% and -6.9%
same,outcome,[7],inactive
same,max response,[8],-4.16% and -11.3% and -6.05%
same,max response,[9],10.1% (inactive) and -5.66% (inactive) and 6.56% (inactive)
same,activity change % (negative = inhibition),[18],19.4% (inactive) and 13.4% (inactive)
same,Potency,[10],inactive
same,Potency,[11],inactive
same,Potency,[12],inactive
same,Potency,[13],inactive
Oc1cc(Cl)ccc1Oc1ccc(Cl)cc1Cl,outcome,[15],inactive
same,max response,[1],38.5%
same,outcome,[2],inactive
same,outcome,[16],inactive
same,Potency,[17],inactive
same,outcome,[3],inactive
same,outcome,[4],inactive
same,outcome,[7],inactive
same,max response,[8],-6.33%
same,Potency,[9],44.7 µM (active)
same,Potency,[10],inactive
same,Potency,[11],inactive
same,Potency,[12],inactive
same,Potency,[13],inactive
same,Potency,[19],inactive
C[C@H]1O[C@@H](O[C@H]2[C@@H](O)C[C@H](O[C@H]3[C@@H](O)C[C@H](O[C@H]4CC[C@@]5(C)[C@H](CC[C@@H]6[C@@H]5CC[C@]5(C)[C@@H](C7=CC(=O)OC7)CC[C@]65O)C4)O[C@@H]3C)O[C@@H]2C)C[C@H](O)[C@@H]1O,outcome,[7],inactive
Oc1ccc(Cl)cc1Cc1ccccc1,max response,[1],28.1% and 8.37%
same,outcome,[2],inactive
same,outcome,[16],inactive
same,max response,[5],-11.5% and -1.88%
same,Potency,[6],35.5 µM (active) and 39.8 µM (active)
same,outcome,[7],inactive
same,max response,[8],-5.58%
same,max response,[9],-16.2% (inactive)
same,activity change % (negative = inhibition),[18],-6.58% (inactive) and 9.11% (inactive)
same,Potency,[10],inactive and 44.7 µM (active)
same,Potency,[11],inactive
same,Potency,[12],inactive
same,Potency,[13],inactive
same,Potency,[19],inactive
Cc1ccc(C)c(OCCCC(C)(C)C(=O)O)c1,outcome,[15],inactive
Nc1cc(-c2ccncc2)c[nH]c1=O,outcome,[15],inactive
c1ccc2c(c1)Nc1ccccc1S2,max response,[1],32.2% and -35%
same,outcome,[2],inactive
same,outcome,[16],inactive
same,Potency,[17],inactive and 39.8 µM (active)
same,max response,[5],2.15% and 8.42%
same,Potency,[6],inactive
same,outcome,[7],inactive
same,max response,[8],-11.1% and -4.36%
same,max response,[9],11.2% (inactive) and 0.985% (inactive)
same,activity change % (negative = inhibition),[18],5.64% (inactive) and -8.66% (inactive)
same,Potency,[10],7.08 µM (active) and 12.6 µM (active)
same,Potency,[11],inactive
same,Potency,[12],inactive
same,Potency,[13],inactive
same,Potency,[19],inactive
CC1=C(/C=C/C(C)=C/C=C/C(C)=C/C(=O)Nc2ccc(O)cc2)C(C)(C)CCC1,outcome,[15],inactive
